According to ChEMBL document CHEMBL3988442, “University of Dundee, Small-Polar-MMV Screening Library” (2021):
Out of some 48,000 compounds screened, about 13,000 (27%) showed an effect of 50% or more. The list shows a part of the results.

Test system: Wolbachia pipientis
Assay: Anti-Wolbachia Cell-Based Screen
Type: functional
Parameters: scale not given: in the data most compounds retested in dose-response had high values
Details: 5 µM

Row | Compound | Percent Effect [%]
1 | Cc1ccc(C(N)c2cccs2)cc1 (stereo not given) | 13.29
2 | CC(C)Nc1ncnc2c1CCN(c1cc(C(F)(F)F)ncn1)CC2 | -0.2205
3 | COCCN(Cc1ccc(F)cc1Cl)C(=O)c1cc(C)n[nH]1 | 6.366
4 | CN(C)c1ncc2c(n1)C1(CCN(Cc3ccccc3F)C1)COC2.O=C(O)C(F)(F)F (stereo not given) | -3.722
5 | CC(C)c1nc(CN(C)Cc2cnc(N3CCOCC3)nc2)no1 | -9.471
6 | CCNC(=O)NCc1cccc(N2CC=CC2)c1 | -0.5505
7 | COc1ccc(CN(C)C2CCN(S(C)(=O)=O)CC2)c2cccnc12 | 1.454
8 | CS(=O)(=O)N[C@@H]1CN(Cc2ccc3ccccc3c2)C[C@H]1O | 117
9 | COc1cc(CNC2CCCN(c3cccnn3)C2)cc2c1OCO2 (stereo not given) | -1.044
10 | CC(=O)N1CCC(NC(=O)c2cc(S(N)(=O)=O)ccc2C)CC1 | 120.7
11 | O=C(CCC1CCCCC1)NS(=O)(=O)CC1CC1 | -8.916
12 | Cl.Fc1ccc(F)c(CN2CCC(c3cc4ncccc4cn3)CC2)c1 | 84.15
13 | O=C(c1ccc(Cl)cc1)N1CCC(N2CCNC2=O)CC1 | 109.7
14 | Cc1ccccc1C(C)CC(=O)N1CC[C@H](O)C1 (stereo not given in full) | -9.659
15 | Cn1cccc1C(=O)N1CCC2(CC1)c1nc[nH]c1CCN2S(C)(=O)=O | -21.07
16 | Cn1cncc1CNC1CC2(CCN(CC3CC3)CC2)c2ccccc21.O=C(O)C(F)(F)F.O=C(O)C(F)(F)F (stereo not given) | -10.77
17 | Cc1sc2nc(CCN)nc(N3CCS(=O)(=O)CC3)c2c1C | 5.115
18 | O=C(Cn1nc(-c2ccc(F)cc2)oc1=O)NCc1ccc(F)cc1 | -3.011
19 | Cc1nn(C)c(C)c1CC(=O)N1CCCC(n2ccnc2C)C1 (stereo not given) | 103.8
20 | O=C1NCCN(Cc2ccoc2)C1CC(=O)N1CCc2sccc2C1 (stereo not given) | -12.03
21 | O=C(CCc1ccccc1)NCC1CCN(Cc2cccs2)CC1 | 102.9
22 | Cc1cc(O)nc(C2CCCN(Cc3ccncc3)C2)n1 (stereo not given) | -8.016
23 | Cc1ccc(C)c2c(O)cc(CNCC(=O)N3CCCC3)nc12 | -11.62
24 | Cn1cnc2c(N3CCCC3)nc(C3CCN(CC4CC4)CC3)cc21.O=C(O)C(F)(F)F.O=C(O)C(F)(F)F | -3.967
25 | COC(=O)NCC(=O)N1CCC(c2nc3cc(F)ccc3[nH]2)CC1 | -27.28
26 | F[C@@H]1CN(CC2CC2)C[C@@H]1OCc1nc2ncccc2[nH]1 | -13.13
27 | COc1ccc(C2CC(=O)Nc3c2cnn3C2CCCC2)cc1 (stereo not given) | -0.6699

Row | Compound | Percent Effect [%]
28 | Cc1cc2c(=O)n(CCSc3ncn[nH]3)cnc2s1 | 95.33
29 | Cc1ccccc1[C@@H]1CN(CCOCCO)C[C@H]1C(=O)O | -28.11
30 | COCCN1CCc2cc(C(=O)NC(C)C)c(NCC(C)C)nc2CC1.O=C(O)C(F)(F)F.O=C(O)C(F)(F)F | 1.817
31 | O=C1CN(C(=O)c2cccc(C(F)(F)F)c2)CC(O)CN1CC1CC1 (stereo not given) | 100.3
32 | COc1ccc(CNC(Cc2ccsc2)c2ccc(C)cn2)cc1OC.Cl (stereo not given) | 112.1
33 | CC(O)C1CCN(C(=O)CCOc2ccccc2F)CC1 (stereo not given) | 86.99
34 | N#Cc1cccc(OCC(=O)N(Cc2ccncc2)C2CC2)c1 | -1.497
35 | COc1ccc(C(NC(=O)NCc2nnc3n2CCC3)C2CC2)cc1 (stereo not given) | 10.5
36 | N[C@H]1CN(C(=O)c2ccc(CO)cc2)C[C@@H]1C1CC1 | -11.41
37 | Cc1cc(C)n(CCC(=O)N2CCC(c3nc(C(C)C)no3)CC2)n1 | 8.819
38 | NC(=O)CN1CCCN(C(=O)c2ccn(-c3ccccc3)n2)CC1 | -8.836
39 | CN(c1ncc(C(=O)NCc2ccccc2)c(N)n1)C1CCCCC1 | 2.294
40 | N#Cc1cc(NC(=O)c2ccncc2)ccc1N1CCC(O)CC1 | -6.115
41 | O=C(Cc1ccc(F)cc1)NCC(O)(c1cccs1)C1CC1 (stereo not given) | -8.989
42 | Cn1ccnc1CCNS(=O)(=O)Cc1cccc(C#N)c1 | 3.021
43 | CN(Cc1ccc(Cl)s1)C(=O)NCc1nnc2n1CCC2 | 3.09
44 | Cc1ccc(CNC(=O)C2CCCCN2C(=O)OC(C)(C)C)cn1 (stereo not given) | 1.092
45 | O=C(CCc1nc(Cl)n[nH]1)N[C@H]1CC[C@H]1NC1Cc2ccccc2C1 | -20.04
46 | CCN1CC(CN(C)Cc2nc(-c3ccc(F)cc3)oc2C)CC1=O (stereo not given) | 117.1
47 | COC(C)(C)Cn1ccnc1-c1cccc(C(C)N(C)C)c1 (stereo not given) | 3.994
48 | NC(=O)c1ccc(OCCC(=O)NC2CCc3c(F)cccc32)cc1 (stereo not given) | 19.22
49 | CC(=O)N1CCCN(C(=O)c2cnc3n[nH]c(C)c3c2)CC1 | 0.885
50 | COc1ncccc1C1CC(=O)NCc2nc3ccccn3c21 (stereo not given) | -11.47
51 | CCn1ccc(-c2cc(NCCCOc3cccc(C)c3)nc(C)n2)n1 | 179.6
52 | CC1CN(C)CCN1C(=O)c1cccn1Cc1ccncc1 (stereo not given) | 17.94
53 | O=C(CC1CC1)N1CCC(O)(CN2CCN(c3ccccc3)CC2)C1 (stereo not given) | 113.7
54 | CCCc1nnc(C(=O)N(C)Cc2ccc(OC)cc2)o1 | 16.32

Row | Compound | Percent Effect [%]
55 | CCC(=O)N1CCCN(C(=O)C2SCCc3sccc32)CC1 (stereo not given) | 13.84
56 | CC(C)Oc1cc(N2CCC(N3CCC(O)CC3)CC2)nc(N)n1 | 11.59
57 | O=C(CN1CCOC(c2ccc(Cl)s2)C1)NCc1ccco1 (stereo not given) | 16.69
58 | COc1ccc(C2=C(C)C(N3CCc4ccccc4C3)=NS2(=O)=O)cc1 | -1.571
59 | Cn1nc(COc2cccnc2)c2c1CCN(Cc1ccco1)C2.O=C(O)C(F)(F)F.O=C(O)C(F)(F)F | -12.77
60 | CC(C)OCc1ccc(CNC(=O)NC2(CO)CCCC2)cc1 | 4.047
61 | CC(C)Cc1nc(CS(=O)(=O)c2ccccc2)no1 | -7.933
62 | CCc1noc(CNc2ccc(F)cc2OCC2CC2)n1 | -5.752
63 | CN(CCCNC(=O)c1ccc(C#N)cc1)CC(F)(F)F | -0.8138
64 | COc1cccc(N2CCC(CNC(=O)CN3CSCC3=O)C2)c1 (stereo not given) | -9.493
65 | Cc1nc(C(=O)N2CCN(C(=O)N(C)C)[C@@H]3CS(=O)(=O)C[C@@H]32)cs1 | -0.3934
66 | Cc1ncsc1C(=O)N1CCCC(c2cc(C(F)F)n3ncnc3n2)C1 (stereo not given) | 110.2
67 | O=C(NCCC(=O)N1CCCc2ccccc21)c1cc(F)cc(F)c1 | 126.9
68 | CCc1nc(CN2CCN(C(=O)c3cnccn3)CC2)cs1 | -1.168
69 | CC(=O)N1CCCC1C(=O)N1CCC(=Cc2cccc(F)c2)CC1 (stereo not given) | -11.75
70 | CN1CCCC(C(=O)N2CCC(Oc3ccc(C#N)cn3)CC2)C1 (stereo not given) | 3.335
71 | Cc1ccc(-c2nc(CSCCC(=O)NC(N)=O)co2)c(C)c1 | 110.2
72 | O=S1(=O)CCN(c2nc(C3CC3)ns2)CC1 | -15.72
73 | O=C(NCCNc1cnccn1)N1CCc2ccccc2C1 | 3.9
74 | CCCNC(=O)C(C)N1CCC(C(=O)Nc2cnn(CC)c2)CC1 (stereo not given) | 103.7
75 | O=C1NCC(C(=O)Nc2ncc(Cc3ccccc3F)s2)N1 (stereo not given) | 80.55
76 | Cc1cc(S(=O)(=O)N2CCCc3ccc(F)cc32)sc1C(=O)O | -10.9
77 | C=C(C)COc1cccc(C(=O)N(C)C(C)c2ccncn2)c1 (stereo not given) | -7.553
78 | CCOCC1CN(S(=O)(=O)C2CC2)Cc2cnn(C)c21 (stereo not given) | -2.389
79 | CCOc1ccc(-c2ccnc(CC)n2)cc1C(=O)O | -9.54
80 | CCC(=O)N1CCC2(CC1)CC(CC(=O)N(C)C)c1ccc(F)cc12 (stereo not given) | 103
81 | CN(C)CCOCC1CN(C(=O)c2cccn2C)Cc2ccnn2C1.O=C(O)C(F)(F)F.O=C(O)C(F)(F)F (stereo not given) | -5.365

Row | Compound | Percent Effect [%]
82 | Cc1cccc(CN2CC[C@H]3OCC[C@@]3(C(=O)N3CCOCC3)C2)n1 | 83.3
83 | Cc1ccc(NC(=O)N2CC[C@@H](O)C2)c(-c2nc(C3CC3)no2)c1 | 101.9
84 | Cc1ccc(N2CCCC3(COCCN(c4ncccn4)C3)C2)nn1.O=C(O)C(F)(F)F (stereo not given) | 82.98
85 | CC(NCc1ccccc1O)c1ccc(-n2ccnc2)cc1 (stereo not given) | 4.863
86 | CCC(Cn1ccc2[nH]c(=O)c(C#N)cc2c1=O)OC (stereo not given) | -23.91
87 | COC(=O)CC1CCCCN1CC(=O)NCCc1ccc(F)cc1 (stereo not given) | 106.1
88 | CC(NC(=O)C1CCN(S(N)(=O)=O)CC1)c1cccc(OC(F)F)c1 (stereo not given) | 6.374
89 | CC(=O)N1CCCC1c1nnn2cc(-c3ccncc3)ccc12.O=C(O)C(F)(F)F (stereo not given) | 7.793
90 | CC(C)c1nnc(CN2CCC3(CC2)Nc2ccccc2NC3=O)o1 | 8.635
91 | CCCN1CCN(C(=O)c2cnccn2)[C@H]2CS(=O)(=O)C[C@H]21 | -1.357
92 | CN(C)[C@@H]1CN(Cc2ccco2)C[C@@H]2CCCO[C@@H]21.O=C(O)C(F)(F)F.O=C(O)C(F)(F)F | 5.089
93 | O=C(CCNC(=O)c1sccc1-c1ccccc1)NC1CCS(=O)(=O)C1 (stereo not given) | 26.53
94 | CC1CN(C)CCN1C(=O)c1ccn(-c2ccccc2)n1 (stereo not given) | 92.82
95 | CCc1nc(C)cn1C(=O)Nc1ccc(C)cc1 | 109.3
96 | COc1ccccc1C1(CNc2cn[nH]c(=O)c2Cl)CCOCC1 | -1.761
97 | Cn1nc(C(=O)NC2CC(C)(C)NC(C)(C)C2)cc1NC(=O)C1CC1 | -0.3555
98 | CCNc1cc2c(nn1)CCN(C(=O)c1ccoc1)C2 | 77.15
99 | Cc1ccccc1N1CCCN(C(=O)CCc2cccnc2)CC1 | 13.31
100 | Cc1ccc(C(=O)NCc2cccnc2N(C)C)s1 | 92.24
101 | CCOc1cc(CNCc2cnc(C)cn2)c(Cl)cc1OC(C)C | -9.744
102 | CN1C[C@H](O)[C@]2(CCN(C(=O)COc3ccccc3)C2)S1(=O)=O | 115.7
103 | CN(C)CCCNC(=O)c1ccccc1NC(=O)c1ccccc1Cl | 105.1
104 | COC(C)(C)CNC(=O)N(C)Cc1nc(-c2ccccc2)c[nH]1 | -6.978
105 | COCc1nc(C(=O)N2CCCC2c2ccccc2C)cs1 (stereo not given) | 8.95
